The text below walks through data of ChEMBL document CHEMBL1157539, “Thousands of chemical starting points for antimalarial lead identification” (Nature, 2010).

Format in all cases: functional
In test [1] the test system is Plasmodium falciparum. Briefly: GSK_TCMDC: Inhibition of Plasmodium falciparum 3D7 in whole red blood cells, using parasite LDH activity as an index of growth. Test compounds present at 2uM.
Test [2] relates to Plasmodium falciparum. Put plainly: GSK_TCMDC: Inhibition of Plasmodium falciparum Dd2 in whole red blood cells, using parasite LDH activity as an index of growth. Test compounds present at 2uM.
The subject of test [3] is HepG2. Put plainly: GSK_TCMDC: Percent inhibition of human HepG2 cell line. Test compounds present at 10uM.

For `O=C(NC1CCN(Cc2ccccc2)CC1)c1cc(-c2cccnc2)nc2ccc(Cl)cc12`, the Inhibition – broadly, the drop in the measured response relative to a control, in per cent – in test [1] came to 97%; in test [2], 26%; in test [3] it was 0%.

With `CN(Cc1cccc(O)c1)C1CCN(c2cc(NC(=O)c3ccc(F)cc3)ccn2)C1.O=C(O)C(F)(F)F` (configuration not stated), the Inhibition is reported as 91% in test [1], 6% in test [2] and 5% in test [3].

For `N#Cc1c(N)n(CCc2ccc(F)cc2)c2nc3ccccc3nc12`, the Inhibition in test [1] came out at 92%; in test [2], 36%; in test [3] it was 8%.

As to `COc1cc(C(=O)Nc2cccc(-c3cn4ccc(C)cc4n3)c2)cc(OC)c1OC`, the Inhibition was 97% in test [1], 83% in test [2] and 0% in test [3].

For the compound `COc1ccc(CCNCCCCCCNCCc2ccc(Cl)cc2)c(Cl)c1OC.Cl`, the Inhibition in test [1] worked out at 100%; in test [2] it was 4%; in test [3], 88%.

Regarding `Cc1c[nH]c2cc(/C=C/C(=O)NC3CCC(CCN4CCc5ccc(C#N)cc5CC4)CC3)ccc12.Cl` (configuration not stated), the Inhibition in test [1] was found to be 95%; in test [2], 59%; in test [3], 0%.

Take `CCOC(=O)c1ccc(NC(=O)Nc2ccc(-c3cccc(-c4nc5ccccc5[nH]4)c3)cc2)cc1`: the Inhibition in test [1] turned out to be 100%; in test [2], 99%; in test [3], 94%.

Take `COC(=O)c1cccc(CNCc2cccc(-c3cccc(-c4nc5cc(F)ccc5[nH]4)c3)c2)c1.O=C(O)C(F)(F)F`: the results for the Inhibition in test [1], in test [2] and in test [3] were 100%, 52% and 27%, respectively.

On to `Cc1cccc(NC(c2cccs2)c2c(NC(=O)c3ccccc3)sc(C)c2C)n1` (configuration not stated), for which the Inhibition in test [1] worked out at 88%; in test [2], 80%; in test [3] it was 0%.

In the case of `Cn1nc(-c2ccc(NC(=O)Nc3cc(C(F)(F)F)ccc3F)c(F)c2)c2cnc(NCCCN3CCOCC3)nc21.O=C(O)C(F)(F)F`, the Inhibition in test [1] was 100%; in test [2], 62%; in test [3], 31%.

As for `COc1ccc(CC2(CO)CCN(Cc3ccc(O)c(Cl)c3)CC2)cc1`, the figures for the Inhibition in test [1], in test [2] and in test [3] were 98%, 14% and 0%, respectively.

On to `NC1CCN(c2nc(NCCCc3ccc(O)cc3)nc(NCc3cccc4ccccc34)n2)CC1.O=C(O)C(F)(F)F`, for which the Inhibition in test [1] is 100%; in test [2] it was 2%; in test [3], 12%.

As for `COc1ccc(-c2ccc(S(=O)(=O)Nc3cc4c(cc3OC(C)C)CCNCC4)cc2)cc1.Cl`, the Inhibition was determined as 86% in test [1], 0% in test [2] and 16% in test [3].

In the case of `COc1cccc(CN2CCC(C(=O)Nc3ccc(-c4nc5ccccc5[nH]4)cc3)CC2)c1`, the Inhibition in test [1] is on record as 100%; in test [2] it was 84%; in test [3], 9%.

Turning to `O=C(c1ccc([N+](=O)[O-])o1)N1CCN(c2ccccc2)CC1`, the values for the Inhibition in test [1], in test [2] and in test [3] were 94%, 72% and 44%, respectively.

As to `COc1ccc(NC(=O)/C=C/c2ccccc2Cl)cc1OCCN1CCC(N(C)C)CC1`, the Inhibition is given as 89% in test [1], 19% in test [2] and 18% in test [3].

`O=C(NCCCCN1CC=C(c2ccc3c(c2OCc2ccccc2)CCCC3)CC1)c1ccc(-c2ccc(C(F)(F)F)cc2)cc1`: the results for the Inhibition in test [1], in test [2] and in test [3] were 97%, 82% and 19%, respectively.

In the case of `CCc1ccc(CN2CCC(CNC(=O)c3cc(-c4cccc(Cl)c4)cs3)C2)cc1.O=C(O)C(F)(F)F` (configuration not stated), the Inhibition in test [1] stood at 88%; in test [2], 19%; in test [3] it was 27%.

For the compound `Cc1cccc2nc(-c3cccc(-c4ccc(NC(=O)C5CCN(C)CC5)cc4)c3)[nH]c12`, the Inhibition in test [1] amounted to 100%; in test [2] it was 100%; in test [3], 16%.

For the compound `COc1ccc2[nH]cc(C3CCN(CCCCCNC(=O)c4ccc(-c5ccccc5)cc4)CC3)c2c1`, the Inhibition in test [1] worked out at 96%; in test [2] it was 16%; in test [3] it was 50%.

Turning to `Cc1ccc(CN2CCCN(Cc3cccc(NC(=O)c4cc5ccccc5s4)c3)CC2)cc1.O=C(O)C(F)(F)F`, the Inhibition in test [1] is 87%; in test [2] it was 28%; in test [3], 32%.

For `CC(=O)Nc1ccc(Nc2ncc([N+](=O)[O-])c(Nc3ccccc3C(N)=O)n2)cc1.Cl`, the Inhibition in test [1] amounted to 98%; in test [2] it was 97%; in test [3], 42%.

As for `CC(C)C1=CC(=NOS(=O)(=O)c2ccccc2)C=C(C(C)C)C1=O`, the Inhibition in test [1] is 92%; in test [2], 74%; in test [3], 23%.

In the case of `Cn1c(N)c(N=O)c(=O)[nH]c1=O`, the Inhibition is 97% in test [1], 82% in test [2] and 58% in test [3].
